This note sets out measurements from PubChem BioAssay (Tox21).

Values without a mark were called inactive. Inconclusive results are not listed. The source made the active and inactive calls. The call rests on the fitted dose curve; in most records, active means well fitted curve in the direction sought with a large enough effect in the repeat runs; inconclusive means weak or mixed curves; inactive means no such curve, though single readings can be large; an effect the other way counts as inactive or inconclusive.

A short description of test [1]: Human pregnane X receptor (PXR) small molecule agonists, qHTS cell viability counter screen (AID 1346977). Further: nearly all actives have a fitted effect of over 50% in size. The gist of the method: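 Readout is CellTiter-Fluor fluorescence from PXR-Luc HepG2 cells. Plated cells rested 5hr, then were treated with compounds for 24hr at 37C and 5% CO2, with reagent present during the last hour.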
In general terms: In qHTS, concentration-response curves come from the screen itself.

A short description of test [2]: Caspase-3/7 induction in HepG2 cells by small molecules, qHTS assay (AID 1346978). Further: nearly all actives have a fitted effect of over 15% in size. The gist of the method:
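Caspase-3/7 induction was measured by Caspase-Glo 3/7 luminescence (30 min, room temperature) after a 17 hr compound exposure of wild-type HepG2 cells seeded at 2,000 per well and pre-incubated 5 hr.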

Test [3] can be described thus: Caspase-3/7 induction in CHO-K1 cells by small molecules, qHTS assay (AID 1346980). Further: nearly all actives have a fitted effect of over 15% in size. The gist of the method: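 Luminescent Caspase-Glo 3/7 read (30min, room temperature) quantified apoptosis induction. Cells were wild-type CHO-K1, treated with compound for 17hr at 37 C and 5% CO2.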
Test [4] can be described thus: Caspase-3/7 induction in HepG2 cells by small molecules, qHTS cell viability counter screen (AID 1346981). Further: series mostly up to about 92 µM; nearly all actives have a fitted effect of over 30% in size. Put shortly:
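Fluorescence read-out of live-cell protease activity (CellTiter-Fluor) after 1 hr with reagent. This was measured in the same wells as the caspase-3/7 luminescence, on HepG2 cells exposed to DMSO-dissolved compounds for 16 hr at 37 C.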

Test [5] concerns the target Nuclear receptor subfamily 1 group I member 2 (Rattus norvegicus) (UniProt Q9R1A7). As to the kind of experiment: Rat pregnane X receptor (rPXR) activation by small molecules, qHTS assay (AID 1346983). Further: nearly all actives have a fitted effect of over 20% in size. The following applies: rPXR luciferase reporter cells, One-Glo luminescence, 24 h; max activation: stronger effect = higher value. The gist of the method:
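Luminescent readout (One-Glo luciferase, 30 min room temperature) followed 24 hr compound treatment at 37 C of rPXR cells plated 2,000 per well and preincubated 5hr; qHTS format with compounds delivered in DMSO.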

Test [6] addresses Nuclear receptor subfamily 1 group I member 2 (Homo sapiens) (UniProt O75469). Description: CYP3A4 induction through human pregnane X receptor (PXR) by small molecules, qHTS assay (AID 1346984). Further: nearly all actives have a fitted effect of over 40% in size. Put shortly:
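HepG2-derived DPX-2 line carrying PXR plus a CYP3A4-promoter luciferase reporter; cells plated 5 hr, compound-exposed 24 hr at 37C. CYP3A4 activity probed with 3uM (final) Luciferin-IPA for 3hr, then luciferase read after One-Glo.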

For test [7] the target is unchanged. Description: Human pregnane X receptor (PXR) activation by small molecules, qHTS assay (AID 1346985). Further: nearly all actives have a fitted effect of over 40% in size. Put shortly:
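DPX-2 cells (HepG2 co-transfected with a PXR response element and a CYP3A4-promoter luciferase construct) were seeded at 2,000 per well, rested 5 hr at 37C, then exposed to DMSO-dissolved compounds for 24 hr. Activation was read as luciferase luminescence.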

Test [8] has as its target Cytochrome P450 2D6 (Homo sapiens) (UniProt P10635). Description: Cytochrome P450 Family 2 Subfamily D Member 6 (CYP2D6) small molecule antagonists: luciferase reporter qHTS assay (AID 1671196). Further: nearly all actives have a fitted effect of over 50% in size. Further: potency means the concentration at half of the fitted maximal effect. On activity change, negative = inhibition: series mostly up to about 120 µM. The gist of the method:
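Luminogenic proluciferin substrate, CYP2D6 enzyme; 10 min RT preincubation with compound, NADPH regeneration system added, 1 h RT. Stop/detection reagent, 20 min RT, luminescence read (RLU). Signal proportional to CYP activity.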
(In general: In a reporter assay the amount or activity of a reporter protein is the signal.)

Test [9] deals with Cytochrome P450 2C19 (Homo sapiens) (UniProt P33261). Description: Cytochrome P450 Family 2 Subfamily C Member 19 (CYP2C19) small molecule antagonists: luciferase reporter qHTS assay (AID 1671197). Further: nearly all actives have a fitted effect of over 65% in size. Further: potency means the concentration at half of the fitted maximal effect. On activity change, negative = inhibition: series mostly up to about 120 µM. The gist of the method: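 First, compounds are pinned into enzyme-substrate mix and held 10 min at room temperature. Second, NADPH regeneration solution is added and plates incubate 1 h at 37C. Third, detection reagent is added and luminescence read after 20 min.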

Test [10] addresses Cytochrome P450 2C9 (Homo sapiens) (UniProt P11712). Description: Cytochrome P450 Family 2 Subfamily C Member 9 (CYP2C9) small molecule antagonists: luciferase reporter qHTS assay (AID 1671198). Further: nearly all actives have a fitted effect of over 50% in size. Further: potency means the concentration at half of the fitted maximal effect. On activity change, negative = inhibition: series mostly up to about 120 µM. The gist of the method:
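Enzyme-substrate mix preincubated with compound 10 min at room temperature; reaction started with NADPH regeneration solution, 1 h 37C. Luminescent luciferin product read after 20 min detection reagent.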

In test [11] the target is Cytochrome P450 1A2 (Homo sapiens) (UniProt P05177). As to the kind of experiment: Cytochrome P450 Family 1 Subfamily A Member 2 (CYP1A2) small molecule antagonists: luciferase reporter qHTS assay (AID 1671199). Further: nearly all actives have a fitted effect of over 50% in size. Further: potency means the concentration at half of the fitted maximal effect. On activity change, negative = inhibition: series mostly up to about 120 µM. The gist of the method: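 Luminescence readout (relative luminescence units) after luciferin detection reagent, 20 min RT. Preceded by 1 h room-temperature CYP1A2 reaction with NADPH regeneration solution following 10 min compound preincubation with enzyme and proluciferin substrate. Furafylline positive control.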

The target in test [12] is Voltage-gated inwardly rectifying potassium channel KCNH2 (Homo sapiens) (UniProt Q12809). Description: Human Ether-a-go-go-Related Gene (hERG) channel small molecule antagonists: fluorescence cell-based qHTS assay (AID 1671200). Put shortly: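 Measured: Tl+ flux via fluorescence (480/540 nm) in hERG-expressing U2OS cells after 1 h dye loading at room temperature.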
Background: The hERG channel carries a current that helps repolarise heart muscle cells.

For test [13], the target named is Cytochrome P450 3A4 (Homo sapiens) (UniProt P08684). Description: Cytochrome P450 Family 3 Subfamily A Member 4 (CYP3A4) small molecule antagonists: luciferase reporter qHTS assay (AID 1671201). Further: nearly all actives have a fitted effect of over 50% in size. Further: potency means the concentration at half of the fitted maximal effect. On activity change, negative = inhibition: series mostly up to about 120 µM. The gist of the method:
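Setup: enzyme-substrate mix, compound pin transfer, 10 min RT. Reaction: NADPH regeneration solution, 1 h RT. Readout: detection reagent stops turnover, luminescence measured after 20 min, expressed in relative luminescence units.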

Test [14] can be described thus: Caspase-3/7 induction in CHO-K1 cells by small molecules, qHTS cell viability counter screen (AID 1346979). Further: nearly all actives have a fitted effect of over 35% in size. Further: potency means the concentration at half of the fitted maximal effect. Put shortly:
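To flag cytotoxic compounds, treated CHO-K1 wild-type cells were given CellTiter-Fluor at 16hr and read fluorescently after 1hr at 37C; the caspase-3/7 luminescence was measured in these same wells.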

In test [15] the target is Nuclear receptor subfamily 1 group I member 2 (Homo sapiens) (UniProt O75469). As to the kind of experiment: Human pregnane X receptor (PXR) small molecule agonists, qHTS assay (AID 1346982). Further: nearly all actives have a fitted effect of over 35% in size. Further: potency means the concentration at half of the fitted maximal effect. The gist of the method: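 HepG2 PXR-Luc reporter line, 5% charcoal-stripped FBS; 5 hr pre-incubation, compound (DMSO) 24 hr at 37 C/5% CO2; ONE-Glo 30 min RT; luminescence read-out.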
On the % scale 0 is the no-effect control and ±100 the full control effect.

Cytochrome P450 2C9 (Homo sapiens), sequence (P11712 whole entry, looked up): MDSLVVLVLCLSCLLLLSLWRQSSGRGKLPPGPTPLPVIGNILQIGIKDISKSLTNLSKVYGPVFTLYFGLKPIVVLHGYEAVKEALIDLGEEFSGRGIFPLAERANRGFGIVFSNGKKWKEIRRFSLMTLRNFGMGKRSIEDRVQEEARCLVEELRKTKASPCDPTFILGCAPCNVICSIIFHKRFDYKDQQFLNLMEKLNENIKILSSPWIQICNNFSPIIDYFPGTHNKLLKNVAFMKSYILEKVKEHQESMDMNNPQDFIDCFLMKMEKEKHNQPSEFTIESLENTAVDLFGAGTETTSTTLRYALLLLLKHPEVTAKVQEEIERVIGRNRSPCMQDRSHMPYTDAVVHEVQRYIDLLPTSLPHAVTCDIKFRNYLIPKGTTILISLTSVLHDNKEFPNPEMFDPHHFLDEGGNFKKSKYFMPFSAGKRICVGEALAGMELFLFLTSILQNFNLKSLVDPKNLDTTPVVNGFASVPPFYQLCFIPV
Voltage-gated inwardly rectifying potassium channel KCNH2 (Homo sapiens), sequence (Q12809 whole entry, looked up): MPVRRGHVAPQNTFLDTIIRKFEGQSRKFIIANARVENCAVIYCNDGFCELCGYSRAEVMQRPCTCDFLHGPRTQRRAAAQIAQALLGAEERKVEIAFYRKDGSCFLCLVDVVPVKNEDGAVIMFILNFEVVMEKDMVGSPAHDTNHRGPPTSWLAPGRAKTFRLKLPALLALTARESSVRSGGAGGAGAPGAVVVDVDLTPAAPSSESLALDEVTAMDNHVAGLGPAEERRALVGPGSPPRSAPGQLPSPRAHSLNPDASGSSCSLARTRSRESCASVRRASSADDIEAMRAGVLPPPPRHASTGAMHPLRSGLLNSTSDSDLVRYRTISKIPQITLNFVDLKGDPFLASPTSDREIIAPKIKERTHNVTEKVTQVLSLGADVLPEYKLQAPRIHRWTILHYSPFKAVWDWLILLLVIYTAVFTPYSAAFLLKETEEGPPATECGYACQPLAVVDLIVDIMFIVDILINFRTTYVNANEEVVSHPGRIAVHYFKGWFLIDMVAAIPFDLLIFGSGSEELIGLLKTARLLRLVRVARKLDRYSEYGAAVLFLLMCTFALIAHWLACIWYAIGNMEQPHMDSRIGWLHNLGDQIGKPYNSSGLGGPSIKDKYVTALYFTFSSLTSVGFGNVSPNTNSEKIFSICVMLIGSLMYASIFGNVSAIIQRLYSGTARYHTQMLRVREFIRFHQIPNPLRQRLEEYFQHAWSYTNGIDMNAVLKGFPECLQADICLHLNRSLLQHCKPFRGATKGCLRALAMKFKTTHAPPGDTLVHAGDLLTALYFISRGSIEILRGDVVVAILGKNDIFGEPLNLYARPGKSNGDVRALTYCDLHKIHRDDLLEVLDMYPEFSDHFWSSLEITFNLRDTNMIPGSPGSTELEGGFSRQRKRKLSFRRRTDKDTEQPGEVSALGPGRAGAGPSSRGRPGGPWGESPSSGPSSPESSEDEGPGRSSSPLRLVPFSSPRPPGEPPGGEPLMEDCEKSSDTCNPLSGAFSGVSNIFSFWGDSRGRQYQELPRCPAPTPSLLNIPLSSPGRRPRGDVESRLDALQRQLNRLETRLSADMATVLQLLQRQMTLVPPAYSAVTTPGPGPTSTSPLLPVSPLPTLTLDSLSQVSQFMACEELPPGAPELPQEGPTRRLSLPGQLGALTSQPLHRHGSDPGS
Cytochrome P450 2D6 (Homo sapiens), sequence (P10635 whole entry, looked up): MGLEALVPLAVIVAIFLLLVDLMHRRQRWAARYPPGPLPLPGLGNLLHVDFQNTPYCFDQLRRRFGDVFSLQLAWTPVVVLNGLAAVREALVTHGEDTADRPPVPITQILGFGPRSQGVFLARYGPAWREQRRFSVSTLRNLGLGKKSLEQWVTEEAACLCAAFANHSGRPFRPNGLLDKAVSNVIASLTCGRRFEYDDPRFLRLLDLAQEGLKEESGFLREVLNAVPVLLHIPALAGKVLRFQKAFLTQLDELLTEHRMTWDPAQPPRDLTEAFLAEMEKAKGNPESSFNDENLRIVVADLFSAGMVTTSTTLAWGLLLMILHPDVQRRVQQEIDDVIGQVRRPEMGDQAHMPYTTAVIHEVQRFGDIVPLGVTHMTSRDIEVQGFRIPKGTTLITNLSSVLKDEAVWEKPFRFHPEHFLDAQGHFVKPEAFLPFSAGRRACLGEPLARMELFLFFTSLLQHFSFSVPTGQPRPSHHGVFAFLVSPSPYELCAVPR
Nuclear receptor subfamily 1 group I member 2 (Homo sapiens), sequence (O75469 whole entry, looked up): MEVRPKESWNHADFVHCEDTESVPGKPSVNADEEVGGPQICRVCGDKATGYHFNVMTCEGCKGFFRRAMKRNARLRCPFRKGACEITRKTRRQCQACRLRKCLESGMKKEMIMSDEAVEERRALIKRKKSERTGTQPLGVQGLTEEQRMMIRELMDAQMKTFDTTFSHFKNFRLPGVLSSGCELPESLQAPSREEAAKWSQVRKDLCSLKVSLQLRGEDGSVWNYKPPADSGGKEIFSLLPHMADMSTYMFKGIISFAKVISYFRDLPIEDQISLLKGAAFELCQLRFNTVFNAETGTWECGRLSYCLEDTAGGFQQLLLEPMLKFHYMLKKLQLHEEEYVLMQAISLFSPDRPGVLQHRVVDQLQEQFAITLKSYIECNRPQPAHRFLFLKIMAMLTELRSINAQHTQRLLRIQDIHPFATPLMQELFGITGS
Cytochrome P450 1A2 (Homo sapiens), sequence (P05177 whole entry, looked up): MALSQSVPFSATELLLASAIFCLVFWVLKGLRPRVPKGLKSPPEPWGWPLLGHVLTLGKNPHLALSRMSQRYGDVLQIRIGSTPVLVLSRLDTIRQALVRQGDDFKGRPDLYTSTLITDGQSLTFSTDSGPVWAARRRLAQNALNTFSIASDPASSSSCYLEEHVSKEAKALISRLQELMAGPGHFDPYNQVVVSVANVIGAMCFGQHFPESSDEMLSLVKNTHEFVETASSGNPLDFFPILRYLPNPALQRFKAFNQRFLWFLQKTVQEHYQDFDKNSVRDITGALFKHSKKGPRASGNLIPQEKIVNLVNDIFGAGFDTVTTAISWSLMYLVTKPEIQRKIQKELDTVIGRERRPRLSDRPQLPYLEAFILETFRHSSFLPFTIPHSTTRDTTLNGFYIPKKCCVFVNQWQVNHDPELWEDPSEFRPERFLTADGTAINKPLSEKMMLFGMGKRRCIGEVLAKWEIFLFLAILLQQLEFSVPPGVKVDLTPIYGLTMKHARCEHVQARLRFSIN
Cytochrome P450 2C19 (Homo sapiens), sequence (P33261 whole entry, looked up): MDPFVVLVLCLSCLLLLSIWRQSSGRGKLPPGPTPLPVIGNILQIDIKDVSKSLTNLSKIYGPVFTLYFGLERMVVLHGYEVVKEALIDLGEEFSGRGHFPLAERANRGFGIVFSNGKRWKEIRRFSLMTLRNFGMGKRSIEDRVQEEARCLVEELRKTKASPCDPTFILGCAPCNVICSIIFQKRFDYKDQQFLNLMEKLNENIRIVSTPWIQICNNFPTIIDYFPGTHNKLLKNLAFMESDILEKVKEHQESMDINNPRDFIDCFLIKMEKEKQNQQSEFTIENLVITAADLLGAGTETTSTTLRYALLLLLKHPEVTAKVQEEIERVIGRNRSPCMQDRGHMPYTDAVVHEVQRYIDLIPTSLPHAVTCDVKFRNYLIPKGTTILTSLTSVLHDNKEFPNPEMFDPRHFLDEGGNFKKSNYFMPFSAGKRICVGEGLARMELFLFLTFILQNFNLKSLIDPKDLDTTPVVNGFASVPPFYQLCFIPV
Cytochrome P450 3A4 (Homo sapiens), sequence (P08684 whole entry, looked up): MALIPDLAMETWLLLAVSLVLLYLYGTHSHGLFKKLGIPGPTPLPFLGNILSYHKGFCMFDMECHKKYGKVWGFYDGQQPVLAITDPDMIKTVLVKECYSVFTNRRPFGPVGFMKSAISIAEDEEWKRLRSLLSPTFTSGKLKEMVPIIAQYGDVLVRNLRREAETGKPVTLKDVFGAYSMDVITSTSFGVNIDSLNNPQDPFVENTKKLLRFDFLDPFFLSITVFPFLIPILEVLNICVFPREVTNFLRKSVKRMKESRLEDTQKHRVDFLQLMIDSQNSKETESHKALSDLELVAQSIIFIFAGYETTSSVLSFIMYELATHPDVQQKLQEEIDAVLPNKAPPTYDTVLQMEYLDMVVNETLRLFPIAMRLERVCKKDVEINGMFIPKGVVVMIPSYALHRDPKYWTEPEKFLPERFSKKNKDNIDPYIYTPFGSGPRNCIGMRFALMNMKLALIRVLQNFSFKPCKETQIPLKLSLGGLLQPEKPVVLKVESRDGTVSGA
Nuclear receptor subfamily 1 group I member 2 (Rattus norvegicus), sequence (Q9R1A7 whole entry, looked up): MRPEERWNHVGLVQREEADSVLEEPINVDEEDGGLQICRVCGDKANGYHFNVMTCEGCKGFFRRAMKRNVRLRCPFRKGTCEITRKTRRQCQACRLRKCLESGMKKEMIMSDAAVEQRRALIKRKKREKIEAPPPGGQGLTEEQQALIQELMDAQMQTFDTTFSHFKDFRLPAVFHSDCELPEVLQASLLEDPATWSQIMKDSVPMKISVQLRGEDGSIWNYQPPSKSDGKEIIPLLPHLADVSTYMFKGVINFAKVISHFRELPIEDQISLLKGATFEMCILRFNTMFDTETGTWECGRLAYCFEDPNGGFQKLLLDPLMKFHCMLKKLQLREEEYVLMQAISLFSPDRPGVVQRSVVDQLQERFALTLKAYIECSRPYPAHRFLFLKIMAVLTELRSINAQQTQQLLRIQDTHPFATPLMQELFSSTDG

As to `CC(=O)Oc1ccc(C(=C2CCCCC2)c2ccc(OC(C)=O)cc2)cc1`, the Potency result in [1], in test [2], in test [4], in test [6], in test [7] and in test [11] was “inactive” throughout. For the same compound, the Potency result in test [12] and in test [13] was “inactive” each time. For the same compound, in test [3], the compound was called inactive. Also, in test [5], the max activation was -2.09%. Moreover, the Potency in test [8] is 15.5 µM (active); in test [9] it was 9.77 µM (active); in [10] it was 9.77 µM (active).

Turning to `Cc1nccn1-c1ccc(Sc2cccc(C3(C(N)=O)CCOCC3)c2)cc1`, the Potency result in [2] is “inactive”. Further, the Potency in [14] is 7.7 µM (active); in [15], 13.7 µM (active); in test [8] it was 35.6 µM (active); in [9], 20 µM (active); in test [10], 5.64 µM (active); in [13], 7.96 µM (active). Besides, the compound was called inactive in [3].

On to `Oc1cc(O)c(Cl)cc1Cl`, for which the Potency result in test [2], in test [14], in test [15], in [9] and in [12] was “inactive” throughout. Besides, in test [3], the outcome was inactive. The Potency in test [10] is 40.9 µM (active); in test [11], 18.3 µM (active); in test [13], 36.5 µM (active).

On to `CC1=C(C=O)C(C)(C)CCC1`, for which the Potency result in test [2], in test [14], in test [8], in test [11] and in test [12] was “inactive” each time. Also, in test [15], the Potency was 27.3 µM (active).

For the compound `C=CCCCCCCCCCCCCCCCC`, the caspase activation in test [2] was -6.49% [at 8.39 µM]. For the same compound, the activity change, negative = cytotoxicity in [14] was 7.02% [at 8.39 µM]; in [4], -1.16% [at 8.39 µM]. Moreover, the caspase-3/7 activation in [3] is 0.114% [at 8.39 µM]. The activation in test [15] was -1.52% [at 8.39 µM]. Moreover, the activity change, negative = inhibition was 0.602% [at 10.5 µM] in test [8], 5.26% [at 10.5 µM] in test [9], 3.76% [at 10.5 µM] in [10] and -0.108% [at 6.97 µM] in [12].

For the compound `CCCCC(=O)O[C@]1(C(=O)CO)[C@@H](C)C[C@H]2[C@@H]3CCC4=CC(=O)C=C[C@]4(C)[C@@]3(F)[C@@H](O)C[C@@]21C`, the Potency result in [1], in [2], in [11] and in [12] was “inactive” each time. Also, the compound was classed as inactive in [3]. In addition, in test [8], the Potency is 35.6 µM (active).

Turning to `CC(=O)Nc1ccc(N)cc1`, the Potency result in test [1], in [2], in [14], in test [4], in test [9] and in [12] was “inactive” throughout. In addition, the results for the Potency in [8], in [11] and in test [13] were 40.5 µM (active), 40.5 µM (active) and 28.7 µM (active), respectively.

Take `CCCCCC=CCC=CCCCCCCCC(=O)OCC`: the Potency result in test [1], in test [2], in [4], in test [6], in test [7] and in [8] was “inactive” throughout. In addition, the result in test [3] was inactive. Moreover, the max activation in test [5] was -2.8%. The values for the Potency in test [9], in test [10] and in [11] were 21.9 µM (active), 15.5 µM (active) and 27.5 µM (active), respectively.

Consider `CCCc1c(OCCCOc2ccc(OCC(=O)O)cc2)ccc(C(C)=O)c1O`, for which the Potency entry in [1], in test [2], in [4], in test [8], in test [12] and in test [13] was “inactive” throughout. In addition, the outcome in test [3] was inactive. Besides, the Potency in [10] is 8.94 µM (active).
